Measured values taken from PubChem BioAssay AID894 (National Center for Advancing Translational Sciences (NCATS), 2007).
About 6,500 (4.3%) of roughly 150,000 compounds were called active. About 12% were inconclusive and are not listed. The list comes from a sample in which actives are over-represented; it also holds similar structures and randomly drawn compounds. Values without a mark were called inactive. Calls come from the whole dose curve; as a rule, active = well fitted inhibition curve with a large enough effect (not every such curve was filed as active); inconclusive = small, poorly fitted or top-dose-only effect, or another doubt; inactive = no such curve, though single readings can be large or run the other way.

The compounds below were run against 15-hydroxyprostaglandin dehydrogenase [NAD(+)] (Homo sapiens) (UniProt P15428) (assay: qHTS Assay for Inhibitors of HPGD (15-Hydroxyprostaglandin Dehydrogenase)). Conditions: purified HPGD, NADH fluorescence kinetic, PGE2 substrate; activity change, negative = inhibition: active compounds read low.
Chain of 15-hydroxyprostaglandin dehydrogenase [NAD(+)] (Homo sapiens) (P15428 whole entry, looked up): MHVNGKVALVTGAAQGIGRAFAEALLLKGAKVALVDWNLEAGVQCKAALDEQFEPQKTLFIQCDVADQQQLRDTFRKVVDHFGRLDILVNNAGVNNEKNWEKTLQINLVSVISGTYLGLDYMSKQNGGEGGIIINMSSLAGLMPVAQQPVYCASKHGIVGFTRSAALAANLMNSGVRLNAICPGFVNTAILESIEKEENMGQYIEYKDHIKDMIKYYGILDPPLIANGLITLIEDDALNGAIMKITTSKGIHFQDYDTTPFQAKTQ
How it was run: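 20 nM HPGD preincubated 15 min at room temperature with compound in 50 mM Tris-HCl pH 8, 0.01% Tween 20. Started with 1 mM NAD+ and 30 uM prostaglandin E2; NADH fluorescence (360/450 nm) read 5 times over 30-s intervals, last minus first.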
% is set by controls: 0 for no effect and ±100 for the full control effect; potency is the fitted concentration of half-maximal effect.

SMILES | activity change, negative = inhibition | Potency
COC(=O)C1=C(C(=O)OC)[C@@H]2N(C)c3ccccc3[C@@]23C[C@@H](C(=O)OC)N(S(=O)(=O)c2cccs2)C3=N1 | -9.16% | 
O=C(CSc1nnc(SCc2ccc(Cl)cc2)s1)N/N=C/c1ccccc1Cl | -3.98% | 
COCCNC(=O)COc1ccc(C)c(C)c1 |  | 20 µM (active)
COc1ccc(N2C(=O)C(CC(=O)Nc3ccc(F)cc3)N(CCc3cccs3)C2=O)cc1 (stereo not given) | -5.46% | 
Cc1ccc(C(=O)C(=S)N2CCOCC2)cc1 | -3.51% | 
CCN(CC)c1ccc(C(=O)N/N=C(\C)c2cccc(OC)c2)cc1 | -8.48% | 
CCn1c(COc2ccc(OC)cc2)nnc1SCC(=O)Nc1cc(OC)ccc1OC | 1.56% | 
O=C(CNS(=O)(=O)c1ccc(Br)s1)NCc1ccc2c(c1)OCO2 | -7.58% | 
Cc1ccc(N/N=C2\COC(C)(C)CC2=O)cc1 | -19.3% | 
CCCC/S(C)=N/S(=O)(=O)c1ccc(C)cc1 (stereo not given) | 1.3% | 
c1ccc2c(c1)CSc1sccc1C2=C1CCNCC1 | -1.18% | 
COc1ccc(NC(=O)CSc2nc(NS(=O)(=O)c3ccc(C)cc3)cc(=O)[nH]2)cc1 | -10.9% | 
Cc1cc(=O)n2nc(N3CCCC(C(=O)NCCC4=CCCCC4)C3)sc2n1 (stereo not given) | -11.9% | 
CC(C)Oc1ccc(CCc2n[nH]c(=S)n2Cc2ccccc2)cc1 |  | 10 µM (active)
Cc1ccnc(-n2sc3ccccc3c2=O)n1 |  | 0.794 µM (active)
Nc1ccc(Nc2ccccc2)cc1 | -5.62% | 
CCc1ccc(C2C(C#N)=C(N)N(N(C)C)C3=C2C(=O)CCC3)s1 (stereo not given) | -10.8% | 
O=C(CSCc1ccc(Cl)cc1)N1CCCCC1 |  | 15.8 µM (active)
COC(=O)c1cccc(NC(=O)CSc2nc(C)cc(=O)[nH]2)c1 |  | 20 µM (active)
CC(C)CC(=O)NC(=S)Nc1cc(C(=O)O)ccc1Cl | -13.5% | 
COC(=O)Cc1ccc(N(Cc2ccccc2F)S(=O)(=O)c2ccc(Br)cc2)cc1 | -19.6% | 
Fc1cc(F)c2nc(N3CCOCC3)sc2c1 | -12.5% | 
Cc1cc(C)cc(OCC(=O)NNC(=O)CCN2C(=O)c3ccccc3C2=O)c1 | -12.4% | 
COc1ccccc1-n1c(C)nc2cc(C(=O)NCc3ccc4c(c3)OCO4)ccc21 | -21.3% | 
O=C(Nc1ccccc1C(=O)NCCCn1ccnc1)c1ccc(Cl)cc1Cl | -7.71% | 
